Compounds with a hit are over-represented: about 4.5% of the library has one in this group of screens.
ZTA counter = counter-screen for EBNA-1 inhibitors: inhibitors of Epstein-Barr virus ZTA; P03206; ZTA-DNA binding, fluorescence polarization; inhibition, % at 11 µM; actives 0.15% (n = 320,000); AID 2234; in the data active means inhibition above about 33%
Target sequence (P03206 whole entry, looked up): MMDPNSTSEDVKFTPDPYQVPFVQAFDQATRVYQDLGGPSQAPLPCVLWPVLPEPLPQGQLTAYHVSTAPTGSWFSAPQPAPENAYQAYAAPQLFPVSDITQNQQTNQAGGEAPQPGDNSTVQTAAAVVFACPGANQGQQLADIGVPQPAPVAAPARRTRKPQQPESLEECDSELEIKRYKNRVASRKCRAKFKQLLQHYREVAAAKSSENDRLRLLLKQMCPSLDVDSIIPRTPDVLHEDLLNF
TPT1 inh = inhibitors of Candida albicans tRNA 2'-phosphotransferase TPT1 | recombinant caTPT1, FP RNA substrate dephosphorylation | inhibition, % at 5 µM | actives 0.81% (n = 300,000);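 active means inhibition above the mean of all tested compounds plus 3 SD, set per screening campaign, cut at about 24% in these data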
EBNA-1 inh = blocks EBNA-1 binding to DNA; EBNA-1 DNA binding, fluorescence polarization; actives 0.34% (n = 300,000); inhibition, % at 14.8 µM; in the data active means inhibition above about 28%
NR3A LBD binder = NR3A (human) ligand-binding domain modulation | NR3A LBD differential scanning fluorimetry, Tm shift; 0% = protein alone, 100% = glycine-bound protein | Tm shift relative to glycine control, % at 25 µM | actives 2.5% (n = 340,000) | AID 1259313;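 active means melting temperature shift of at least 10% of the positive control shift, at one fixed dose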
dFosB act = activators of mouse delta FosB homodimer; P13346; purified delta FosB, TAMRA-CDK5 oligo fluorescence polarization; percent of positive-control signal above neutral wells; activation, % at 25 µM; actives 0.99% (n = 340,000); AID 493131;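 active means mean activation above about 17%, with every replicate also reaching it, limit read from the data, passing the limit was not always enough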
Target sequence (P13346 whole entry, looked up): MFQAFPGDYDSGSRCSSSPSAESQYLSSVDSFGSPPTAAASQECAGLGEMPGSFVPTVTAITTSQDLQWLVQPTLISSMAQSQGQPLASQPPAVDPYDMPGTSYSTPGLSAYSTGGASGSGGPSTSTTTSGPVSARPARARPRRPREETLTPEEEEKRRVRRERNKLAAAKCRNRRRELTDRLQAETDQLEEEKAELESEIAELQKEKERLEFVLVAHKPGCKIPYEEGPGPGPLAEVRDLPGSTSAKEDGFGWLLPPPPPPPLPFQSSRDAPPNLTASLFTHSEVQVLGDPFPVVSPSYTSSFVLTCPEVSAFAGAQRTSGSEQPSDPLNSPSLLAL
Rpn11 block = blocks the human proteasome subunit Rpn11. inhibition, % at 20 µM. human 26S proteasome, Ub4-pepOG fluorescence polarization; 20S core pre-blocked with epoxomicin. actives 0.59% (n = 360,000). AID 588493. O00487;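 active means inhibition at 20 µM, scaled to each plate's controls, above about 33%, limit read from the data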
Rpn11 confirm = Rpn11 inhibition confirmation, single concentration. purified human 26S proteasome, Ub4-pepOG fluorescence polarization; proteasome pretreated with epoxomicin. shares compounds with Rpn11 block. inhibition, % at 20 µM. actives 29% (n = 1,900)
MMP-2 counter = blocks human MMP-2, flagging nonselective RPN11 hits; shares compounds with Rpn11 block; recombinant MMP-2, FRET peptide cleavage fluorescence; inhibition, % at 20 µM; actives 4% (n = 1,900);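 further: human MMP-2 activated beforehand with APMA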
Thrombin inh = counter-screen for RPN11 inhibitors: inhibition of bovine thrombin. shares compounds with Rpn11 block. bovine thrombin cleavage of Ub4-pepOG, fluorescence polarization. inhibition, % at 20 µM. actives 13% (n = 1,900);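 active means mean inhibition at least 40% at 20 µM, or signal 3 deviations below plate average, so some actives read negative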
Hits are given with their value; 0 = inactive; ? = inconclusive; - = not tested or not shown; + = active, no number. Unless noted, no stated cut-off is given here; in the data, active means inhibition above about 40%; inactive means the rest.

SMILES	ZTA counter	TPT1 inh	EBNA-1 inh	NR3A LBD binder	dFosB act	Rpn11 block	Rpn11 confirm	MMP-2 counter	Thrombin inh
Cc1ccc(NC(=O)CCc2nc3sc4c(c3c(=O)[nH]2)CCCC4)nc1	0	0	0	0	0	48.9	78.0	0	0
Cc1sc2nc(CSc3ccc([N+](=O)[O-])c(C(F)(F)F)c3)[nH]c(=O)c2c1C	0	0	0	0	0	41	0	0	0
COC(=O)c1ccc([C@H]2CC(=O)O2)cc1	0	0	0	0	0	0	-	-	-
O=C(c1ccc(-c2cccc(C(F)(F)F)c2)o1)N1CCCC(C(F)(F)F)C1 (stereo unspecified)	0	0	0	0	0	0	-	-	-
CCOC(=O)C1=C(C)N=c2sc(=Cc3cc(Cl)c(OCC(=O)O)c(OC)c3)c(=O)n2C1c1ccccc1Cl (stereo unspecified)	-	-	-	-	-	51	0	0	65
O=C(Nc1ccc(S(=O)(=O)N2CCOCC2)cc1)c1ccccc1	0	0	0	0	0	0	-	-	-
CC(C)(C)Cc1c(-c2cccc(Cl)c2)nc2ccc(Cl)cn12	-	-	-	-	-	43	0	52	0
COc1cccc(NC(=O)c2ccccc2)c1	0	0	0	0	0	0	-	-	-
Nc1nnc(SCC(=O)OCC(=O)Nc2ccccc2F)s1	0	0	0	0	0	0	-	-	-
O=C(CN1CCCC1)N/N=C/c1c(O)ccc2ccccc12	0	0	0	0	0	46	0	0	0
Cc1ccc(C(C)C)c(OCc2ccc(C(=O)N/N=C/c3ccc(C(=O)O)cc3)cc2)c1	0	0	0	0	0	0	-	-	-
Cc1ccc(OCC(=O)NNC(=O)CSc2ncnc3sc(C)c(C)c23)cc1	0	0	0	0	0	116.4	57.2	68.3	0
COc1cc(/C=N/NC(=O)c2cc3ccccc3cc2O)ccc1OCCN1CCCCC1	0	0	0	0	78.6	63.9	0	0	0
C#CCOCCOCCOCCNc1nc(N2CCN(C(=O)[C@H](CCCCN)n3cc([C@@H](N)C(C)CC)nn3)CC2)nc(N2CCN(C(=O)[C@H](CCCCN)n3cc([C@@H](N)CO)nn3)CC2)n1 (stereo partly specified)	0	0	0	-	-	-	-	-	-
O=c1[nH]c2ccc(Cl)cc2c(-c2ccccc2)c1SC(=S)N1CCOCC1	0	0	0	0	0	42	0	0	0
Cn1nnc(NC(=S)NC(=O)c2cc(Cl)ccc2Cl)n1	0	0	0	0	0	0	-	-	-
CCCCCCCCCCCCCCCC(O)C[N+](C)(C)CCO (stereo unspecified)	-	-	-	0	0	62	77	0	0
c1ccc(-n2nnnc2Sc2ncnc3sc4c(c23)CCCC4)cc1	0	0	0	0	0	47	0	0	0
Cc1cccc(C)c1-n1nnnc1C(c1ccccc1)N1CCN(C/C=C/c2ccccc2)CC1 (stereo unspecified)	-	-	-	-	-	0	-	-	-
COc1cc(SC#N)ccc1N=Cc1c(C)[nH]n(-c2ccc(Cl)cc2)c1=O	0	0	0	0	0	141	0	0	0
Cc1ccc(S(=O)(=O)N2[C@@H](c3ccc(Cl)c(Cl)c3)C(C(=O)O)=C[C@H]2CC2CCCC2)cc1	-	-	-	0	0	57	0	0	0
COc1cc(/C=N/NC(=O)c2cc(-c3cccs3)nc3ccccc23)ccc1O	0	0	0	0	0	0	-	-	-
O=C(NCc1ccccc1)C(=O)NCC(c1ccco1)N1CCN(c2ccccc2F)CC1 (stereo unspecified)	0	0	0	0	0	0	-	-	-
Cc1ccc(C)c(NC(=S)NC(NC(=O)N(C)C)C(Cl)(Cl)Cl)c1 (stereo unspecified)	0	0	0	0	0	0	-	-	-
COC(=O)c1sccc1NC(=O)c1ccncc1	0	0	0	0	0	48	0	0	0
SMILES	ZTA counter	TPT1 inh	EBNA-1 inh	NR3A LBD binder	dFosB act	Rpn11 block	Rpn11 confirm	MMP-2 counter	Thrombin inh
CCOc1ccc(-n2c(SCC(=O)Nc3ccc4c(c3)OCO4)nc3ccccc3c2=O)cc1	0	0	0	0	0	0	-	-	-
O=c1cc(-c2ccc(Cl)cc2)[nH][nH]1	0	0	0	0	0	110	0	0	0
Cc1[nH]c2ccccc2c1/C=N/Nc1nc2ccccc2[nH]1	0	0	0	0	?	0	-	-	-
COc1ccccc1Cc1c(-c2ccc(Cl)cc2)nc2ccc(Br)cn12	-	-	-	-	-	41	41	0	51
COc1ccc(-n2nc3c(N4CCC(C(=O)N5CCCCCC5)CC4)nnc(C)c3c2C)cc1	0	0	0	0	0	54.9	0	0	0
O=C(CSc1nnc(-c2ccco2)o1)c1ccc([N+](=O)[O-])cc1	0	0	0	0	-	36	0	0	0
CCOC(=O)Cn1c(=NC(=O)c2ccc([N+](=O)[O-])s2)sc2ccccc21	0	0	0	0	0	44	0	0	0
Cc1ccc(S(=O)(=O)N2CCOCC2)cc1C(=O)N1CCN(S(=O)(=O)c2ccccc2F)CC1	-	-	-	0	0	0	-	-	-
CCOc1ccccc1NS(=O)(=O)c1cn(C)nc1C	0	0	0	0	0	32	0	0	0
COc1ccccc1NC(=O)C(C)Sc1nnc2ccccn12 (stereo unspecified)	0	-	-	0	0	0	-	-	-
COc1cc(S(=O)(=O)N2CCN(Cc3ccc4c(c3)OCO4)CC2)ccc1NC(C)=O	-	-	-	-	-	65	0	0	0
N#Cc1cnc(SCC(=O)NNC(=O)COc2cccc3ccccc23)nc1N	0	51.2	0	0	0	45.4	0	0	0
Cc1ccc(O)c(NC(=S)NC(=O)Cc2ccc(Cl)cc2)c1	0	0	0	0	0	0	-	-	-
O=C(Nc1ccc(-c2nnc3n2CCCCC3)cc1)c1cc2ccccc2o1	0	0	0	0	0	0	-	-	-
Fc1ccc(C2=NN(c3ccccc3)C(c3ccco3)C2)cc1 (stereo unspecified)	0	0	0	0	0	0	-	-	-
O=S(=O)(/C=C/c1ccccc1)Nc1ccc(N2CCOCC2)cc1	0	0	0	0	0	0	-	-	-
COc1ccc(C(=O)Nc2nnc(-c3ccccc3)s2)cc1	-	-	-	0	0	0	-	-	-
CCC1(CC)NC(=O)N(CC(=O)OC(C)C(=O)Nc2ccc(S(N)(=O)=O)cc2)C1=O (stereo unspecified)	-	-	-	-	-	0	-	-	-
COc1ccc(Cn2c(-c3ccco3)nc3c(c(=O)c4ccccc4n3C)c2=O)cc1	0	0	0	0	0	+	0	0	42
CCC(=O)Nc1nnc(SCC(=O)NCC2CCCO2)s1 (stereo unspecified)	0	0	0	0	0	0	-	-	-
O=c1cc(O)c2c(=O)n(C3CCCCC3)c3ccccc3c2o1	0	0	0	0	0	62	0	0	0
CC(C)OC(=O)/C(C#N)=C\c1cccnc1	0	0	0	0	0	0	-	-	-

Screens: PubChem BioAssay, several laboratories
